From PubChem BioAssay (NCATS)
“And” between values parts separate entries of the source, which are not always exact repeats. Equal values may be shown once. Inconclusive results are not listed. The source made the active and inactive calls. Unless noted, calls come from the whole dose curve; as a rule, active = well fitted curve in the direction sought with a large enough effect; inconclusive = small, poorly fitted or top-dose-only effect, or another doubt; inactive = no such curve, though single readings can be large; an effect the other way counts as inactive or inconclusive.

What was measured:
CASKI = assay: Primary qHTS to identify gynecologic anti-cancer compounds using libraries of approved drugs and bioactive compounds (AID 1345084); settings: Gynecologic cancer cell panel viability, ATPlite luminescence, 48 h; series mostly up to 57.5 µM; note: nearly all actives have a fitted effect of over 55% in size; note: potency is the fitted concentration of half-maximal effect
Method in brief: (§1)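 In this quantitative HTS, cell killing is estimated from loss of ATP-dependent luciferase light. Cells see five compound concentrations over a 48 h exposure.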

Hek293T = assay: as above; settings: Gynecologic cancer cell panel viability, ATPlite luminescence, 48 h, control line for the selectivity index; series mostly up to 57.5 µM
Method in brief: as §1

PA-1 = assay: as above; settings: Gynecologic cancer cell panel viability, ATPlite luminescence, 48 h; series mostly up to 57.5 µM
Method in brief: as §1

Tov-21-G = assay: as above; settings: Gynecologic cancer cell panel viability, ATPlite luminescence, 48 h; series mostly up to 57.5 µM
Method in brief: as §1

CAOV3 = assay: as above; settings: Gynecologic cancer cell panel viability, ATPlite luminescence, 48 h; series mostly up to 57.5 µM
Method in brief: as §1

HeLa = assay: as above; settings: Gynecologic cancer cell panel viability, ATPlite luminescence, 48 h; series mostly up to 57.5 µM
Method in brief: as §1

Tov112D = assay: as above; settings: Gynecologic cancer cell panel viability, ATPlite luminescence, 48 h; series mostly up to 57.5 µM
Method in brief: as §1

Es-2 = assay: as above; settings: Gynecologic cancer cell panel viability, ATPlite luminescence, 48 h; series mostly up to 57.5 µM
Method in brief: as §1

JEG-3 = assay: as above; settings: Gynecologic cancer cell panel viability, ATPlite luminescence, 48 h; series mostly up to 57.5 µM
Method in brief: as §1

SKOV3 = assay: as above; settings: Gynecologic cancer cell panel viability, ATPlite luminescence, 48 h; series mostly up to 57.5 µM
Method in brief: as §1

[1] = Drug repurposing screens with cells derived from glioblastoma tumor samples (AID 1345199); settings: GBM patient neurospheres viability, ATP luminescence, 48 h; note: nearly all actives have a fitted effect of over 40% in size; note: potency is the fitted concentration of half-maximal effect; for activity, negative = cell killing: % is set by controls: 0 for no effect and ±100 for the full control effect
Method in brief: (§2)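 Primary testing used CD133+ neurospheres from four GBM patients, seven concentrations, 48 h exposure and ATP-based viability; confirmation added three slower-growing patient lines.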

astro = assay: as above; settings: viability, ATP luminescence, 48 h; series mostly up to 45.9 µM
Method in brief: as §2

[2] = molecular target: Nuclear receptor subfamily 1 group I member 2 (Rattus norvegicus) (UniProt Q9R1A7); assay: qHTS assay for small molecule activators of the rat pregnane X receptor (rPXR) signaling pathway (AID 651751; call rule not given here; note: 0% is about no effect); settings: rPXR reporter cells, luciferase (One-Glo), 24 h
Sequence of Nuclear receptor subfamily 1 group I member 2 (Rattus norvegicus) (Q9R1A7 whole entry, looked up): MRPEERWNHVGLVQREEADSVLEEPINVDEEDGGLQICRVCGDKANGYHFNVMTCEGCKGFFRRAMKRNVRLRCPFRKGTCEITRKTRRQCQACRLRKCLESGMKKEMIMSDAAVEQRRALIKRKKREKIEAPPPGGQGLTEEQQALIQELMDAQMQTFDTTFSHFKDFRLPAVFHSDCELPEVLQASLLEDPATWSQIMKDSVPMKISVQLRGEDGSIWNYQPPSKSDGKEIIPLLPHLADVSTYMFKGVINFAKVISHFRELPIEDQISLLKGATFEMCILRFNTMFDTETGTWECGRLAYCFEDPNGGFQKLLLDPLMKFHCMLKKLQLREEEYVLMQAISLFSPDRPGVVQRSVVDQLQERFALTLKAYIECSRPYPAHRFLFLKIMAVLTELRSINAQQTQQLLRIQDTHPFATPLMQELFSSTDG

[3] = qHTS assay for small molecule activators of the human pregnane X receptor (PXR) signaling pathway (AID 720659; call rule not given here; note: 0% is about no effect)
OV90 = assay: Primary qHTS to identify gynecologic anti-cancer compounds using libraries of approved drugs and bioactive compounds (AID 1345084); settings: Gynecologic cancer cell panel viability, ATPlite luminescence, 48 h; series mostly up to 57.5 µM; note: nearly all actives have a fitted effect of over 55% in size; note: potency is the fitted concentration of half-maximal effect
Method in brief: as §1

[4] = qHTS assay to identify inhibitors of the type 1 interferon - major histocompatibility complex class I in skeletal muscle: Counter screen cell viability and HiBit confirmation (AID 1347412); settings: iHSKM muscle cells + IFN-b, HiBiT or CellTiter-Glo, 24 h; for activity change, negative = inhibition: at 45.9 µM (top of the series); note: potency is the fitted concentration of half-maximal effect; for activity change, negative = inhibition: % is set by controls: 0 for no effect and ±100 for the full control effect; for all read-outs here: nearly all actives have a fitted effect of over 60% in size
Method in brief: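 HLA-B*08:01–HiBiT knock-in immortalized human myoblasts (C25cl48) stimulated with 4.0 ng/ml human IFN-beta and dosed with compound in a 12-point 1:3 titration (top final 46 uM). After 24 hrs at 37 C, HiBiT lytic luminescence or CellTiter Glo ATP read out.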

[5] = at 45.9 µM (top of the series), tumour line B
[6] = at 45.9 µM (top of the series), tumour line D
[7] = at 46.1 µM (top of the series), tumour line C

N=C1N=C(N)c2cc3ccccc3cc21
active: Potency (CASKI) 31.6 µM | Potency (Hek293T) 39.8 µM | Potency (PA-1) 35.5 µM | Potency (Tov-21-G) 35.5 µM

C/C(=N\O)c1ccc(OCC(=O)N2CCCCC2)cc1
inactive: Potency (CAOV3) | Potency (CASKI) | Potency (HeLa) | Potency (Hek293T) | Potency (PA-1) | Potency (Tov112D)

CN1[C@@H]2CC[C@H]1CC(OC(c1ccccc1)c1ccccc1)C2 (stereo partly drawn)
active: Potency ([1]; tumour line A) 7.08 µM
inactive: Potency (CAOV3) | Potency (CASKI) | Potency (Es-2) | Potency (HeLa) | Potency (Hek293T) | Potency (JEG-3) | Potency (PA-1) | Potency (SKOV3) | Potency (Tov-21-G) | Potency (Tov112D) | activity, negative = cell killing [1, 5] -9.62% | Potency (astro)

Nc1ccc([N+](=O)[O-])cc1O
inactive: Potency (CAOV3) | Potency (HeLa) | Potency (Hek293T) | Potency (JEG-3) | Potency (Tov-21-G) | Potency (Tov112D) | max response [2] -5.85% and -4.85% | outcome [3]
active: Potency (PA-1) 4.47 µM

CCNC(=O)[C@H]1O[C@@H](n2cnc3c(N)nc(NCCc4ccc(CCC(=O)O)cc4)nc32)[C@H](O)[C@@H]1O
inactive: Potency (CASKI) | Potency (Es-2) | Potency (HeLa) | Potency (Hek293T) | Potency (JEG-3) | Potency (OV90) | Potency (PA-1) | Potency (SKOV3) | Potency (Tov-21-G) | Potency (Tov112D)

Nc1nc2ccc([N+](=O)[O-])cc2s1
inactive: Potency (CASKI) | Potency (Es-2) | Potency (JEG-3) | Potency (OV90) | Potency (PA-1) | Potency (Tov-21-G) | Potency (Tov112D) | activity, negative = cell killing ([1]; at 91.6 µM (top of the series), tumour line B) -13.3% | activity, negative = cell killing ([1]; at 99.2 µM (top of the series), tumour line C) -20.5% | max response [2] -3.29% | outcome [3]
active: Potency ([1]; tumour line A) 39.8 µM

COc1ccc(/C=C/C(=O)Nc2ccccc2C(=O)O)cc1OC
inactive: Potency (CASKI) | Potency (Es-2) | Potency (HeLa) | Potency (Hek293T) | Potency (PA-1) | Potency (Tov-21-G) | Potency (Tov112D)

Cc1c(C(=O)O)c(O)cc2c1C(=O)c1c(O)c([C@@H]3O[C@H](CO)[C@@H](O)[C@H](O)[C@H]3O)c(O)c(O)c1C2=O
inactive: Potency (CAOV3) | Potency (CASKI) | Potency (Es-2) | Potency (HeLa) | Potency (Hek293T) | Potency (JEG-3) | Potency (PA-1) | Potency (SKOV3) | Potency (Tov-21-G) | Potency (Tov112D) | activity, negative = cell killing [1, 5] -25.2% | activity, negative = cell killing [1, 6] -27.3% | activity, negative = cell killing [1, 7] 21.4%

CCCSc1ccc2nc(NC(=O)OC)[nH]c2c1
active: Potency (Es-2) 3.55 µM | Potency (HeLa) 2 µM | Potency (Hek293T) 0.891 µM | Potency (PA-1) 1.58 µM | Potency (SKOV3) 2.24 µM | Potency (Tov-21-G) 2 µM | Potency (Tov112D) 1.12 µM | Potency (astro) 0.501 µM

CC(N)C(=O)OC(C)(C)Cc1ccc(Cl)cc1 (stereo not drawn)
active: Potency ([1]; tumour line A) 20 µM
inactive: Potency (CAOV3) | Potency (CASKI) | Potency (Es-2) | Potency (HeLa) | Potency (JEG-3) | Potency (OV90) | Potency (PA-1) | Potency (SKOV3) | Potency (Tov-21-G) | Potency (Tov112D) | activity, negative = cell killing [1, 5] -21.1% | activity, negative = cell killing [1, 6] -21.2%

CCCC(=O)OC[C@@H](OC(=O)CCC)[C@@H](OC(=O)CCC)[C@H](Cn1c2nc(=O)[nH]c(=O)c-2nc2cc(C)c(C)cc21)OC(=O)CCC
inactive: Potency (CAOV3) | Potency (CASKI) | Potency (Es-2) | Potency (HeLa) | Potency (Hek293T) | Potency (PA-1) | Potency (SKOV3) | Potency (Tov-21-G) | Potency (Tov112D) | activity, negative = cell killing [1, 7] -29.1% | Potency (astro)
active: Potency ([1]; tumour line A) 8.91 µM | Potency ([1]; tumour line D) 12.6 µM

COC(=O)C1=C(C)NC(C)=C(C(=O)OC)C1c1cccc(NC(=O)NCCCN2CCC(c3cccc(OC)c3)CC2)c1
active: Potency (CAOV3) 22.4 µM
inactive: Potency (Es-2) | Potency (HeLa) | Potency (Hek293T) | Potency (Tov-21-G) | activity change, negative = inhibition ([4]; HiBiT) -3.18% | activity change, negative = inhibition ([4]; Viability) -19.5%

COc1cc(NC(C)CCCN)c2ncccc2c1 (stereo not drawn)
inactive: Potency (CAOV3) | Potency (CASKI) | Potency (Es-2) | Potency (HeLa) | Potency (Hek293T) | Potency (OV90) | Potency (PA-1) | Potency (SKOV3) | Potency (Tov-21-G) | Potency (Tov112D) | activity, negative = cell killing ([1]; at 20 µM (top of the series), tumour line C) 6.33% | Potency (astro)
active: Potency ([1]; tumour line A) 10 µM

O=c1[nH]c2ccccc2n1CCCN1CCN(C(c2ccccc2)c2ccccc2)CC1
inactive: Potency (HeLa) | Potency (JEG-3) | Potency (Tov112D)

COC(=O)c1nc(Cl)c(Cl)nc1N
active: Potency (HeLa) 7.08 µM | Potency (Hek293T) 14.1 µM | Potency (PA-1) 14.1 µM | Potency (Tov-21-G) 12.6 µM | Potency (Tov112D) 3.16 µM | Potency ([4]; HiBiT) 2.22 µM | Potency ([4]; Viability) 11.1 µM

CN(C)c1ccc(C(=C2C=CC(=[N+](C)C)C=C2)c2ccccc2)cc1
inactive: outcome [3]
active: Potency (Es-2) 1.78 µM | Potency (HeLa) 2.51 µM | Potency (Hek293T) 2.51 µM | Potency (OV90) 11.2 µM | Potency (PA-1) 1.26 µM | Potency (SKOV3) 1.12 µM | Potency (Tov112D) 2 µM | Potency ([4]; HiBiT) 1.98 µM | Potency ([4]; Viability) 3.94 µM

O=C(Nc1ccc2[nH]ncc2c1)C1CCC1
inactive: Potency (CASKI) | Potency (Es-2) | Potency (HeLa) | Potency (Hek293T) | Potency (JEG-3) | Potency (OV90) | Potency (PA-1) | Potency (SKOV3) | Potency (Tov-21-G) | Potency (Tov112D)

COC(=O)C1=C(C)NC(C)=C(C(=O)OCC(C)=O)C1c1ccccc1[N+](=O)[O-] (stereo not drawn)
inactive: Potency (CAOV3) | Potency (CASKI) | Potency (Es-2) | Potency (Hek293T) | Potency (JEG-3) | Potency (OV90) | Potency (PA-1) | Potency (SKOV3) | Potency (Tov-21-G) | Potency (Tov112D)
